These results are taken from PMC12820563, “FoxP3 forms a head-to-head dimer in vivo and stabilizes its multimerization on adjacent microsatellites”.

Whole data set: some 16,000 sequences, median “rpm ratio (pull-down/input)” near 0.5, cut for the highest 2% near 5.5. This excerpt belongs to a sample that is enriched for the highest values.

The target in this assay is T1, MBP-FoxP3dN (Mus musculus, UniProt Q99JB6 188-423).
T1 sequence: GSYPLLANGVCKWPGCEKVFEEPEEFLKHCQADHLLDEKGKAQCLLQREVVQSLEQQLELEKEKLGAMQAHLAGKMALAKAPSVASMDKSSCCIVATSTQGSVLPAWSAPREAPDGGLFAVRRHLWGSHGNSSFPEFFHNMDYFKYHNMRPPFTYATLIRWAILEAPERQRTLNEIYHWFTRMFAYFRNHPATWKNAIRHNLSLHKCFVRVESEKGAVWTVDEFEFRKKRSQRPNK
In words: PD-seq (MBP pull-down with sequencing); 20 mM Tris-HCl pH 7.5, 100 mM NaCl, 1.5 mM MgCl2, 0.4 uM protein, 0.1 uM dsDNA library, 30 min, room temperature, amylose pull-down; high values mean tight binding. To be noted: protein: recombinant; tags: His6-MBP; chain copies: 2; dsDNA, one strand shown. In a few lines: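 A fragment of mouse FoxP3 or FoxP1 without its N-terminus, carrying a His6-MBP tag and produced in E. coli, was combined at 0.4 µM with a 0.1 µM degenerate double-stranded DNA library filled in with Klenow. The mixture sat for 30 min at room temperature in Tris pH 7.5 buffer containing NaCl and MgCl2. Protein–DNA complexes were captured on amylose resin, washed three times, and the DNA was freed with proteinase K, barcoded by PCR and sequenced on Illumina. Binding is expressed as reads-per-million enrichment of pull-down over input, with replicates pooled.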
Consider “GATGATTGTTCTCCCAGCTGATGAATTGTAGACATCGAGTAAACAAATTTTCCTAATCTTTCTGTTCAAGCGCCATCTAC”, for which the binding signal was 0.874 RPM ratio (pull-down/input). Then “GATGATTGTTCTCCCAGCTGATGAATTGTGGCATTCGAGTAAACAAATTTTCCTAATCTTTCTGTTCAAGCGCCATCTAC”, with 6.18 RPM ratio (pull-down/input). On to “GATGATTGTTCTCCCAGCTGATGAATTATATGCCTCGAGTAAACAAATTTTCCTAATCTTTCTGTTCAAGCGCCATCTAC”, for which the binding signal was 0.913 RPM ratio (pull-down/input). Under “GATGATTGTTCTCCCAGCTGATGAATTAGCTGGCTCGAGTAAACAAATTTTCCTAATCTTTCTGTTCAAGCGCCATCTAC” stands 0.476 RPM ratio (pull-down/input); under “GATGATTGTTCTCCCAGCTGATGAATTTGTTGTCTCGAGTAAACAAATTTTCCTAATCTTTCTGTTCAAGCGCCATCTAC”, 7.77 RPM ratio (pull-down/input); under “GATGATTGTTCTCCCAGCTGATGAATTTGTTGCCTCGAGTAAACAAATTTTCCTAATCTTTCTGTTCAAGCGCCATCTAC”, 7.02 RPM ratio (pull-down/input). Take “GATGATTGTTCTCCCAGCTGATGAATTCAATTAGTCGAGTAAACAAATTTTCCTAATCTTTCTGTTCAAGCGCCATCTAC”: the binding signal is 1.25 RPM ratio (pull-down/input).

For “GATGATTGTTCTCCCAGCTGATGAATTGGCATCTTCGAGTAAACAAATTTTCCTAATCTTTCTGTTCAAGCGCCATCTAC”, the binding signal is 4.07 RPM ratio (pull-down/input).

For the sequence “GATGATTGTTCTCCCAGCTGATGAATTCTGCAACTCGAGTAAACAAATTTTCCTAATCTTTCTGTTCAAGCGCCATCTAC”, the binding signal is 5.96 RPM ratio (pull-down/input). Under “GATGATTGTTCTCCCAGCTGATGAATTTTTGCAATCGAGTAAACAAATTTTCCTAATCTTTCTGTTCAAGCGCCATCTAC” stands 3.95 RPM ratio (pull-down/input). Then “GATGATTGTTCTCCCAGCTGATGAATTGTCTGTGTCGAGTAAACAAATTTTCCTAATCTTTCTGTTCAAGCGCCATCTAC”, with 0.563 RPM ratio (pull-down/input); and “GATGATTGTTCTCCCAGCTGATGAATTGCTTTGCTCGAGTAAACAAATTTTCCTAATCTTTCTGTTCAAGCGCCATCTAC”, with 1.22 RPM ratio (pull-down/input). For the sequence “GATGATTGTTCTCCCAGCTGATGAATTTGTTTTTTCGAGTAAACAAATTTTCCTAATCTTTCTGTTCAAGCGCCATCTAC”, the binding signal is 6.93 RPM ratio (pull-down/input). Then “GATGATTGTTCTCCCAGCTGATGAATTGTGTATCTCGAGTAAACAAATTTTCCTAATCTTTCTGTTCAAGCGCCATCTAC”, with 6.36 RPM ratio (pull-down/input). As for “GATGATTGTTCTCCCAGCTGATGAATTTGACGTATCGAGTAAACAAATTTTCCTAATCTTTCTGTTCAAGCGCCATCTAC”, the binding signal was 1.27 RPM ratio (pull-down/input).

For “GATGATTGTTCTCCCAGCTGATGAATTGCAACCATCGAGTAAACAAATTTTCCTAATCTTTCTGTTCAAGCGCCATCTAC”, the binding signal was 4.48 RPM ratio (pull-down/input). In the case of “GATGATTGTTCTCCCAGCTGATGAATTGCATTATTCGAGTAAACAAATTTTCCTAATCTTTCTGTTCAAGCGCCATCTAC”, the binding signal is 3.3 RPM ratio (pull-down/input). As for “GATGATTGTTCTCCCAGCTGATGAATTGCAGTGCTCGAGTAAACAAATTTTCCTAATCTTTCTGTTCAAGCGCCATCTAC”, the binding signal was 0.811 RPM ratio (pull-down/input). Turning to “GATGATTGTTCTCCCAGCTGATGAATTCTTAAACTCGAGTAAACAAATTTTCCTAATCTTTCTGTTCAAGCGCCATCTAC”, the binding signal was 0.267 RPM ratio (pull-down/input). For “GATGATTGTTCTCCCAGCTGATGAATTTTCCCATTCGAGTAAACAAATTTTCCTAATCTTTCTGTTCAAGCGCCATCTAC”, the binding signal was 0.252 RPM ratio (pull-down/input).

In the case of “GATGATTGTTCTCCCAGCTGATGAATTGTATATTTCGAGTAAACAAATTTTCCTAATCTTTCTGTTCAAGCGCCATCTAC”, the binding signal was 3.17 RPM ratio (pull-down/input). Under “GATGATTGTTCTCCCAGCTGATGAATTTTGTGCTTCGAGTAAACAAATTTTCCTAATCTTTCTGTTCAAGCGCCATCTAC” stands 1.87 RPM ratio (pull-down/input).

Turning to “GATGATTGTTCTCCCAGCTGATGAATTAGTTTCTTCGAGTAAACAAATTTTCCTAATCTTTCTGTTCAAGCGCCATCTAC”, the binding signal was 2.72 RPM ratio (pull-down/input). For the sequence “GATGATTGTTCTCCCAGCTGATGAATTTTCTGTGTCGAGTAAACAAATTTTCCTAATCTTTCTGTTCAAGCGCCATCTAC”, the binding signal was 0.415 RPM ratio (pull-down/input).

Regarding “GATGATTGTTCTCCCAGCTGATGAATTGTGTATATCGAGTAAACAAATTTTCCTAATCTTTCTGTTCAAGCGCCATCTAC”, the binding signal was 6.5 RPM ratio (pull-down/input). Consider “GATGATTGTTCTCCCAGCTGATGAATTTGCTTGCTCGAGTAAACAAATTTTCCTAATCTTTCTGTTCAAGCGCCATCTAC”, for which the binding signal is 6.22 RPM ratio (pull-down/input).

For the sequence “GATGATTGTTCTCCCAGCTGATGAATTCTGGAATTCGAGTAAACAAATTTTCCTAATCTTTCTGTTCAAGCGCCATCTAC”, the binding signal was 0.579 RPM ratio (pull-down/input). In the case of “GATGATTGTTCTCCCAGCTGATGAATTGAAGGGATCGAGTAAACAAATTTTCCTAATCTTTCTGTTCAAGCGCCATCTAC”, the binding signal was 0.265 RPM ratio (pull-down/input). Under “GATGATTGTTCTCCCAGCTGATGAATTTGGGTTGTCGAGTAAACAAATTTTCCTAATCTTTCTGTTCAAGCGCCATCTAC” stands 1.1 RPM ratio (pull-down/input); under “GATGATTGTTCTCCCAGCTGATGAATTTTATGTATCGAGTAAACAAATTTTCCTAATCTTTCTGTTCAAGCGCCATCTAC”, 3.53 RPM ratio (pull-down/input); under “GATGATTGTTCTCCCAGCTGATGAATTCAGCATGTCGAGTAAACAAATTTTCCTAATCTTTCTGTTCAAGCGCCATCTAC”, 4.71 RPM ratio (pull-down/input). Under “GATGATTGTTCTCCCAGCTGATGAATTTGTATACTCGAGTAAACAAATTTTCCTAATCTTTCTGTTCAAGCGCCATCTAC” stands 7.1 RPM ratio (pull-down/input).
